High-throughput results as filed in PubChem.
Shown is part of a subset that was picked to be rich in hits.
SF-1 inh: inhibitors of human nuclear receptor SF-1. AID 525. inhibition, % at 10 µM. 65,000 tested, 0.55% active. Q13285. CHO-K1 Gal4-SF-1 LBD luciferase reporter;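 active means inhibition above the mean inhibition of all tested compounds plus 3 SD, cut at about 48% in these data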
Of the large screens only hits and unclear results are named; the others gave an inactive call.

C=CCN1C(=O)CSc2ccc(C(=O)N3CCC4(CC3)OCCO4)cc21	none
C=C1N2CCC(CC2)C1(O)c1ccccc1C (configuration not stated)	none
COC(=O)CC1NC2CCCCC2NC1=O (configuration not stated)	none
CCn1nc(-c2ccccc2)nc2c(=O)n(C)c(=O)nc1-2	SF-1 inh 95.4
O=c1[nH]c(=O)n(C2CCCCC2)c(O)c1C=NCCCn1ccnc1	none
Cc1ccc(-n2c(O)c(C=NC3CCCC3)c(=O)[nH]c2=O)c(C)c1	none
O=C(Cc1ccccc1)N1CCN(CC2CC=CCC2)CC1 (configuration not stated)	none
C[C@H]1CCC/C=C/C2C[C@H](O)CC2[C@H](O)/C=C/C(=O)O1 (some centres not stated)	SF-1 inh 79.9
O=C(CN1CCCC1=O)N1CCOCC1	none
Cc1cnn(C2CCN(C)CC2)c1N	none
